Screening results deposited in PubChem by National Center for Advancing Translational Sciences (NCATS).
The list is not random: actives were taken first. Their share in the collection is about 2.4%.
Pol eta inh: DNA polymerase eta (human) inhibition. recombinant Pol eta, fluorescent DNA replication assay. Potency, µM (titrated, usually from 114 µM), for inactives: top-dose activity change, negative = inhibition, actives largely listed as inhibitors. 390,000 tested, 1.2% active. AID 588591; also: % is scaled to controls: 0 for no effect and ±100 for the full control effect
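Fluorescent replication assay: 50 nM final substrate added after a 15 min room-temperature compound preincubation with 10 nM enzyme. Signal taken at 0 min and again at 10 min.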
Pol kappa inh: blocks human DNA polymerase kappa activity | 400,000 tested, 0.53% active | Potency, µM (series often up to 107 µM), for the others: at the top dose activity, negative = inhibition, usual class: inhibitors | AID 588579 | purified Pol kappa, fluorescent DNA synthesis assay, 10 min | Q9UBT6; also: % is scaled to controls: 0 for no effect and ±100 for the full control effect
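Kinetic fluorescence readout at 0 and 10 min followed reaction start with substrate at 50 nM final. Beforehand, enzyme (10 nM Pol kappa) stood 15 min with compound at room temperature; buffer-only wells were negative controls.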
FEN1 inh: human FEN1 inhibition | P39748 | Recombinant FEN1 flap cleavage, fluorescence, 15 min | Potency, µM (series often up to 114 µM), inactives show at the top dose activity change, negative = inhibition, usual class: inhibitors | 390,000 tested, 0.35% active; also: % is scaled to controls: 0 for no effect and ±100 for the full control effect; nearly all actives have a fitted effect of over 65% in size
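Quantitative HTS format: each compound was titrated, incubated with 10 nM nuclease for 15 min at room temperature, then challenged with flap substrate at 50 nM final. Signal change over 15 min gave concentration–effect curves.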
Pol iota inh: DNA polymerase iota (human) inhibition. Potency, µM (titrated, usually from 115 µM), for the others: at the top dose activity, negative = inhibition, actives largely listed as inhibitors. 390,000 tested, 1% active. Pol iota fluorescent replication assay, 10 min. Q9UNA4. AID 588590
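Pol iota at 10 nM preincubated 15 min with compounds at room temperature; reaction started with fluorescent substrate, 50 nM final. Fluorescence read kinetically at 0 and 10 min; buffer-only wells as negative control.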
POLB inh: inhibitors of human DNA polymerase beta. P06746. Pol beta primer extension/strand displacement, fluorescence kinetic. Potency, µM (doses to about 114 µM), for inactives: at the top dose activity change, negative = inhibition, hits mostly inhibitors. 340,000 tested, 1.3% active. AID 485314; also: % is scaled to controls: 0 for no effect and ±100 for the full control effect
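Values derive from four-parameter Hill fits of normalized kinetic data: reads at 0 and 10 min following addition of 50 nM substrate to 10 nM Pol beta preincubated 15 min with compound.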
Tb PGK inh: T. brucei PGK inhibition | P07378 | PGK/GAPDH coupled, Kinase-Glo luminescence, 60 min | Potency, µM (titrated, usually from 57.5 µM), for the others: at the highest dose activity change, negative = inhibition, actives largely listed as inhibitors | 380,000 tested, 0.043% active | AID 602233; also: % is scaled to controls: 0 for no effect and ±100 for the full control effect; nearly all actives have a fitted effect of over 60% in size
Target sequence (P07378 whole entry, looked up): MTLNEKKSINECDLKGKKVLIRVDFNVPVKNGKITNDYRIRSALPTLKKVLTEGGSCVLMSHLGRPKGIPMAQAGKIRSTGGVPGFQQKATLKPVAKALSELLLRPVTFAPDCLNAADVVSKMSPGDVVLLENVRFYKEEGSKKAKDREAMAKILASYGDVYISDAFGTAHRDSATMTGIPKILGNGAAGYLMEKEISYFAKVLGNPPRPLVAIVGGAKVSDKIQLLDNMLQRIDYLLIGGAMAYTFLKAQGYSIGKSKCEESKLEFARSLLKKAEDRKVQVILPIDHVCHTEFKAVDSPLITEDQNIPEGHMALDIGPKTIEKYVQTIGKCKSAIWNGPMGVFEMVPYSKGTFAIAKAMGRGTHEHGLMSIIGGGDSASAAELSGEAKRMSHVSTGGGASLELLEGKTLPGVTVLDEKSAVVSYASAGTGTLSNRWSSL
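Luminescent ATP detection (Kinase-Glo Plus) follows a 60-minute room-temperature incubation, with wells lacking PGK as controls. Buffer: 100 mM TEA (pH 7.6), 5 mM MgCl2, 0.01% Tween-20. Coupling enzyme GAPDH (100 nM final) supplies unstable 1,3-BPG in-well.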
* marks the source's active call; other numbers are inactive results; i = inactive; ? = inconclusive; / = not tested or not shown; ! = not confirmed by another sample; [ ] = dose if it differs, or a comment. Calls follow the shape of the dose curve; as a rule, active = well fitted curve in the direction sought with a large enough effect; inconclusive = small, poorly fitted or top-dose-only effect, or another doubt; inactive = no such curve, though single readings can be large; an effect the other way counts as inactive or inconclusive. Potency is read from the fitted curve at half-maximal effect.

SMILES | Pol eta inh | Pol kappa inh | FEN1 inh | Pol iota inh | POLB inh | Tb PGK inh
COC1=CCC2([N+](=O)[O-])CN(CCO)CC1([N+](=O)[O-])C2 (stereo unspecified) | -9% | -14% | 8% | 4% | 0.2µM* | -1%
Oc1cc(O)cc(/C=C/c2ccc(O)c(O)c2)c1 | 18µM*! | 79µM* | -20% | 16µM* | 7.9µM* | ?
OCC1(CO)COC(C(Cl)(Cl)Cl)OC1 | / | 3%[19.4 µM] | / | / | / | /
Cc1cccc(CN2Cc3cccc4c3[C@H](C=CC4)CC2=O)c1 | / | -8% | 5% | 15% | / | /
O=C(Cc1nnc(NC(=O)c2ccccc2)s1)N/N=C/c1ccc(O)cc1 | -22% | -8% | -10% | ? | 25µM* | -1%
Cc1ccc2nc(-c3ccc(N4C(=NC(=O)CCC(=O)O)SC5CS(=O)(=O)CC54)cc3)sc2c1 (stereo unspecified) | 3.5µM* | ? | -12% | ? | ? | ?
C[C@@H]1O[C@@H](O[C@@H]2C(=O)c3c(O)cc(O)cc3O[C@H]2c2ccc(O)c(O)c2)[C@H](O)[C@H](O)[C@H]1O | 1% | -31% | -6% | -18% | / | -6%
Cc1cc(C(=O)O)ccc1-c1ccc(/C=C2\SC(=O)N(CC(=O)Nc3ccc4c(c3)OCO4)C2=O)o1 | / | / | / | / | 0% | /
Cc1cccc(OCc2cc(=O)n3c(-c4ccccc4)csc3n2)c1C | ? | -34% | 7% | ? | 28µM* | -2%
O=C(Nc1ccc(F)c(F)c1)c1cnn2c1NC(=C1CC1)C=C2C(F)F | / | -8% | -9% | -19% | / | /
COc1cc(/C=C2/C=Cc3ccccc32)ccc1N(C)C | / | ? | -26% | 71µM* | / | /
COc1ccccc1C(=O)Nc1cccc(C(=O)OCc2cc(=O)n3cc(C)sc3n2)c1 | -20% | -6%[60.1 µM] | -1% | 23% | 0% | 0%
COc1ccc(S(=O)(=O)NC(C)C(=O)NCc2ccncc2)cc1OC (stereo unspecified) | -16% | 1% | -9% | 89µM* | 0% | -10%
CCCCn1c(=O)[nH]c(=O)c2c1nc(Cn1ncc(Cl)c(Cl)c1=O)n2CCC | 56µM* | -8% | -1% | 25µM* | 50µM* | 0%
COc1cc(/C=C2\C=Cc3ccccc32)ccc1N(C)C | / | 1% | -14% | ? | / | /
COC(=O)c1ccc(N2NC(=O)/C(=C/c3ccc(OC)c(OC)c3)C2=O)cc1 | 8% | -10% | 2% | ? | 5% | i
NC(=S)N=Nc1c(O)cc(O)c2[nH]c(=O)ccc12 | 1.8µM* | ? | 13µM* | 3.2µM* | / | ?
CCS(=O)(=O)N1Cc2ccccc2CC1C(=O)Nc1nnc(SCc2c(Cl)cccc2Cl)s1 (stereo unspecified) | -2% | -18% | -15% | 9% | 29% | 1%
Cn1c(CCNC(=O)C2CCCCC2)nc2cc(NC(=O)c3cccs3)ccc21 | 3% | 1% | -3% | 89% | 40µM* | 7%
COc1ccc(N2CCN(C(c3ccccc3)c3nnnn3C(C)C)CC2)cc1 (stereo unspecified) | / | -2% | 3% | 29% | / | /
CCC(=O)C1=C(c2cccc(OC)c2)N(C(=O)CC)n2c(nnc2C2CCCCC2)S1 | -10% | -5%[60.1 µM] | 7% | 31% | -2% | 6%
CCOC(=O)c1sc(Nc2nc3cc4c(cc3s2)OCO4)cc1C | ? | -5% | -9% | 11% | 35µM* | -5%
CCC(C)n1c(NC(=O)c2ccccc2)c(C#N)c2nc3ccccc3nc21 (stereo unspecified) | 50µM* | ? | ? | 3.2µM* | 40µM* | -7%
O=C(O)c1ccc(-n2c(O)c(C=C3N=c4ccccc4=N3)sc2=S)cc1 | -23% | ? | 0% | 2.2µM* | 12% | -8%
